Screening results as filed in PubChem BioAssay.
Compounds with a hit are over-represented: about 10% of the library has one in this group of screens.
BAZ2B block: qHTS Assay for Inhibitors of BAZ2B; Bromodomain adjacent to zinc finger domain protein 2B (Homo sapiens), Q9UIF8; AlphaScreen BAZ2B-H3K14Ac peptide displacement; Potency, µM (titrated, usually from 114 µM), most hits filed as inhibitors; hit rate 4.4% among 360,000; also: nearly all actives have a fitted effect of over 60% in size
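In this displacement format the biotinylated H3(5-23) peptide acetylated at Lys14 serves as ligand at 50 nM, with BAZ2B at 50 nM in PBS pH 7.4 containing 0.01% Tween-20. Donor and acceptor beads are 10 ug/mL final.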
HP1b chromo inh: HTS for Inhibitors of HP1-beta Chromodomain Interactions with Methylated Histone Tails. Chromobox protein homolog 1 (Homo sapiens), P83916. Potency, µM (top dose mostly 114 µM), usual class: inhibitors. AID 540317, 2011. hit rate 0.56% among 390,000. AlphaScreen HP1-beta / biotin-H3K9me3 peptide binding; also: nearly all actives have a fitted effect of over 70% in size
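AlphaScreen: HP1-beta (50 nM) preformed 30 min with biotin-H3(1-18)K9me3 peptide (50 nM) in PBS pH 7.4, 0.01% Tween-20. Compound added for 30 min at RT, then streptavidin donor/nickel chelate acceptor beads (10 ug/mL) for 30 min.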
GLS inh: qHTS for Inhibitors of Glutaminase (GLS) | GLS enzymatic activity, qHTS titration | Potency, µM (highest dose often 45.5 µM), actives largely listed as inhibitors | hit rate 0.21% among 410,000 | AID 624170, 2012
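Coupled fluorescence readout: glutamate oxidase/HRP/Amplex Red detect glutamate formed by hKGA from L-glutamine (1 mM solution added). Buffer 45 mM KH2PO4 pH 8.2, 0.02% Tween-20; reads at t0 and 30 min RT.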
G9a block: qHTS Assay for Inhibitors of Histone Lysine Methyltransferase G9a | G9a H3K9 monomethylation, AlphaScreen, 2 h | Potency, µM (titrated, usually from 102 µM), usual class: inhibitors | hit rate 8.8% among 350,000 | AID 504332, 2011; also: nearly all actives have a fitted effect of over 75% in size
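Step 1: enzyme (final 20 nM) with compound, 15 min RT. Step 2: substrate peptide 500 nM and SAM 20 uM, 2 h RT. Step 3: anti-H3K9me1 antibody and AlphaScreen beads, 10 min, then plate read.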
JMJD2A Tudor inh: qHTS Assay for Inhibitors of JMJD2A-Tudor Domain. Lysine-specific demethylase 4A (Homo sapiens), O75164. AlphaScreen JMJD2A-Tudor / H3K4me3 peptide binding. Potency, µM (highest dose often 114 µM), usual class: inhibitors. hit rate 4.4% among 390,000; also: nearly all actives have a fitted effect of over 50% in size
Large screens that a line does not name were inactive. Calls follow the shape of the dose curve; as a rule, active = well fitted curve in the direction sought with a large enough effect; inconclusive = small, poorly fitted or top-dose-only effect, or another doubt; inactive = no such curve, though single readings can be large; an effect the other way counts as inactive or inconclusive.

O=C(O)CC(C(=O)O)N1C(=O)/C(=C/c2ccc(-c3nc4ccccc4s3)o2)SC1=S (stereo not drawn)	BAZ2B block 50µM, HP1b chromo inh 28µM, GLS inh 11µM, G9a block 5µM, JMJD2A Tudor inh 50µM
CN1C=CC=C/C1=C1\SC(=S)N(c2ccccc2)C1=O	BAZ2B block inconclusive, G9a block 18µM
CC(=O)Nc1ccc(S(=O)(=O)NNC(=S)NCc2ccco2)cc1	G9a block 32µM, JMJD2A Tudor inh inconclusive
O=[N+]([O-])c1cccnc1Sc1ccc(Br)cc1	HP1b chromo inh inconclusive, JMJD2A Tudor inh 56µM (no result: BAZ2B block, G9a block)
CCCCCOC(=O)C1[C@H]2C(=O)N(Cc3cccs3)C[C@]23C=C[C@H]1O3 (stereo partly drawn)	none
COc1ccc2c(c1)nc(-c1cccc(Br)c1)c(=O)n2C(c1ccccn1)c1nc2ccccc2[nH]1 (stereo not drawn)	none (no result: BAZ2B block, HP1b chromo inh, G9a block, JMJD2A Tudor inh)
Cc1csc(CN(C)C(=O)CC2C(=O)NCCN2Cc2ccc(F)cc2Cl)n1 (stereo not drawn)	G9a block 22µM
COc1ccc(Nc2nnc(-c3ccncc3)s2)cc1Cl	G9a block 8.91µM
Cc1ccc(OCCCCn2ccnc2)c(Cl)c1	JMJD2A Tudor inh inconclusive
Cc1ccc(-c2ccc(C(=O)NCc3ccc(Cl)cc3)o2)c2ccccc12	BAZ2B block inconclusive, G9a block 14.1µM, JMJD2A Tudor inh inconclusive
COc1ccc(OC)c(-n2c(C)ccc2-c2ccc(S(C)(=O)=O)cc2)c1	BAZ2B block 45µM, G9a block inconclusive, JMJD2A Tudor inh inconclusive
COc1ccc(OCC(=O)OCCNC(=O)c2cccnc2)cc1	BAZ2B block inconclusive, G9a block 31.6µM, JMJD2A Tudor inh 50.1µM
Cc1ccc(OCCCCN2CCCCC2)c(C)c1	none
COc1ccccc1NC(=O)Cc1cccc2ccccc12	none
CN(C)c1ccc(/C=C/c2cccc[n+]2[O-])cc1	G9a block 50µM
Cc1ccc(S(=O)(=O)c2nnn3c2nc(N2CCN(c4ccccc4F)CC2)c2ccccc23)cc1C	none
COc1ccccc1OCc1cc(-c2ccccc2)no1	none
COc1ccc(C)cc1NS(=O)(=O)c1ccc2c3c(cccc13)C(=O)N2	JMJD2A Tudor inh 56µM
COc1ccc(N=C2NC(=O)C(CC(=O)NCCc3ccc(OC)c(OC)c3)S2)cc1 (stereo not drawn)	none
COc1ccc(C)cc1NC(=O)NC1CCN(Cc2ccccc2)CC1	G9a block 14µM
CCN(CCCNC(=O)C1CCN(S(=O)(=O)N2CCC3(CC2)OCCO3)CC1)c1ccccc1	G9a block inconclusive
Cc1cc(C)c2c(N)c(C(=O)c3ccccc3)oc2n1	G9a block inconclusive
COc1cccc(C(=O)NCCS(=O)(=O)N2CCN(C(=O)c3ccco3)CC2)c1	G9a block 14.1µM
Cc1ccc(S(=O)(=O)N2CCCC2)cc1C(=O)NCCN1CCOCC1	BAZ2B block inconclusive, G9a block 79.4µM
c1cc2c3c(cccc3c1)C(N1CCOCC1)=N2	none (no result: G9a block)
O=C(CNC(=O)c1ccc(Cl)c([N+](=O)[O-])c1)OCN1C(=O)c2ccccc2C1=O	G9a block inconclusive
O=C(OCc1cc(=O)n2c(n1)sc1ccccc12)c1ccc(O)cc1	BAZ2B block inconclusive
CCc1sc(C(=O)Nc2nc(-c3ccccn3)cs2)cc1C	JMJD2A Tudor inh 79µM (no result: BAZ2B block, G9a block)
CCN(CC(=O)NCc1ccccn1)S(=O)(=O)c1ccc(Cl)cc1	G9a block 13µM
Cc1cc2c(s1)c1cnn(Cc3c(C)cc(F)cc3C)c(=O)c1n2C	none (no result: BAZ2B block, HP1b chromo inh, GLS inh, G9a block)
CCOC(=O)Cn1cc(/C=C/[N+](=O)[O-])c2ccccc21	BAZ2B block inconclusive (no result: G9a block)
O=C(Nc1ccc(Oc2ccccc2)cc1)C1CCCO1 (stereo not drawn)	JMJD2A Tudor inh 100µM
Cc1c(C(=O)NCc2ccccc2Cl)sc2nc3n(c(=O)c12)CCCCC3	BAZ2B block inconclusive
COc1ccc(-c2nc(N3CCN(S(=O)(=O)c4ccccc4)CC3)c3ccccc3n2)cc1	none (no result: BAZ2B block, GLS inh, G9a block)
O=C(Nc1ccc(C(=O)N2CCN(c3cccc(Cl)c3)CC2)cc1)c1nsc2ccccc12	none
COc1ccc(/C=N\NC(=O)c2ccc(F)cc2)cc1COc1ccccc1C(N)=O	G9a block 35.5µM
O=C(C1CCCCC1)N(Cc1cccnc1)c1nc2c(F)cccc2s1	none
CCc1cc(C(=O)N(CCCOC)c2c(N)n(Cc3ccccc3)c(=O)[nH]c2=O)sc1C	G9a block 13µM
CCCCN(CC)CCCn1cnc2c([nH]c3ccc(Cl)cc32)c1=O	none
CCCC(=O)N(c1ccc2oc(=O)sc2c1)S(=O)(=O)c1cccs1	G9a block 40µM
Cc1ccccc1N=Cc1cccc(O)c1O	BAZ2B block 40µM, HP1b chromo inh inconclusive, GLS inh inconclusive, G9a block 7.9µM, JMJD2A Tudor inh 40µM
COc1ccc(-c2n[nH]c(=S)n2-c2cc(OC)ccc2OC)cc1	G9a block 2.8µM, JMJD2A Tudor inh 10µM
CCOc1ccccc1-n1c(=S)sc2c(=O)n(-c3ccc(C)cc3)c(=S)[nH]c21	G9a block 10µM, JMJD2A Tudor inh inconclusive
Cc1cccc(OCCn2c(CCNC(=O)C3CCCCC3)nc3ccccc32)c1	none (no result: BAZ2B block, GLS inh, G9a block)
O=C(CSc1nnc(-c2ccco2)o1)c1ccccc1	none
CC1(C2(O)CC(c3ccccc3)ON2)CCCCC1 (stereo not drawn)	G9a block 40µM (no result: HP1b chromo inh, GLS inh, JMJD2A Tudor inh)
CN1CCN(C(=O)C[C@H]2C[C@H]3c4cc(NC(=O)NC5CCCCC5)ccc4O[C@H]3[C@@H](CO)O2)CC1	none (no result: BAZ2B block, HP1b chromo inh, G9a block, JMJD2A Tudor inh)
NC(=O)c1ccc2c(=O)n3c(-c4cc(Cl)c(N)c(Cl)c4)csc3nc2c1	BAZ2B block inconclusive, G9a block inconclusive, JMJD2A Tudor inh 71µM
